Experimental data reported in PubChem BioAssay AID1259421 (Broad Institute, 2018).
Where “and” joins values, the source holds several entries; their conditions need not be identical. Equal values may be shown once. Among all 6,400 compounds or so, about 610 (9.5%) were called active. Cut-off read from the data, not from the text of the source: active = activity change below about -70%; inconclusive = no clear call, values can overlap the other calls; inactive = above that. Many of the other results were omitted from the sample, so actives are more common in it than they were. Some compounds were tested as several samples or in several runs, with calls that do not always agree.

test: T. gondii ME49Luc in HeLa cells, luciferase assay, 72 h, no IFN-y (AID 1259421); details: stronger effect = lower value, concentration not given here

SMILES | activity change, negative = inhibition
Oc1ccc2c(c1)[C@@]13CCCC[C@@]1(O)[C@@H](C2)N(CC1CCC1)CC3 | 18.4% (inactive)
COc1cc([C@@H]2c3cc4c(cc3[C@@H](O)C3COC(=O)C32)OCO4)cc(OC)c1O (stereo partly drawn) | -8.26% (inactive)
C=C(C)C1Cc2c(ccc3c(=O)c4c(oc23)COc2cc(OC)c(OC)cc2-4)O1 (stereo not drawn) | -1.04% (inactive)
COc1ccc(OC)c(C(O)C(C)NC(C)(C)C)c1 (stereo not drawn) | 12% (inactive)
O=c1oc2ccccc2c(O)c1Cc1c(O)c2ccccc2oc1=O | -3.14% (inactive) and 12.5% (inactive)
CN(C)CCc1ccc(O)cc1 | 15.3% (inactive) and 3.73% (inactive)
CN[C@@H](C)[C@H](O)c1ccccc1 | -0.966% (inactive)
CCCCC1(C2CCCC2)Cc2cc(OCCCC(=O)O)c(Cl)c(Cl)c2C1=O (stereo not drawn) | -6.67% (inactive)
O=C(O)COc1ccc(Cl)cc1Cl | 5.11% (inactive)
CN1C(=O)CCS(=O)(=O)C1c1ccc(Cl)cc1 (stereo not drawn) | 18% (inactive) and -3.16% (inactive)
C[N+]1(C)CCc2cc3c(cc2C1[C@@H]1OC(=O)c2c1ccc1c2OCO1)OCO3 (stereo partly drawn) | -1.51% (inactive) and 8.52% (inactive)
Cc1nnc2ccc(-c3cccc(C(F)(F)F)c3)nn12 | -56.7% (inactive) and -76.7% (active)
CC(C)(C)OC(=O)c1ncn2c1[C@@H]1CCCN1C(=O)c1c(Br)cccc1-2 | 6.65% (inactive)
C#CCN1C(C)=C(C(=O)CCO)C(c2cccc(-n3oo3)c2)C(C(=O)OC)=C1C (stereo not drawn) | 11.7% (inactive)
COc1cc2cc(c1Cl)N(C)C(=O)C[C@H](OC(=O)C(C)C)[C@]1(C)O[C@H]1[C@H](C)[C@@H]1C[C@@](O)(NC(=O)O1)[C@H](OC)/C=C/C=C(/C)C2 | -83.8% (active)
CC(C)=CCC[C@]1(C)C=Cc2c(O)c3c(c(CC=C(C)C)c2O1)O[C@]12C(=C[C@@H]4C[C@H]1C(C)(C)O[C@@]2(CC=C(C)C(=O)O)C4=O)C3=O | -83.4% (active)
Oc1ccc2c3c1OC1c4[nH]c5ccccc5c4CC4(O)C(C2)N(CC2CC2)CCC314 (stereo not drawn) | 6.33% (inactive)
OC1(c2ccc(Cl)cc2)c2ccccc2C2=NCCN21 (stereo not drawn) | 22.1% (inactive)
